Hit rate of the full screen: of about 220,000 compounds, about 830 (0.38%) were called active. This is one part of a sample in which actives are shown more often than they occur. Values without a mark were called inactive.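 Rule for the calls: active = activation, scaled between plate controls, above about 75% (limit read from the data); inactive = activation under that limit.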
Test: inhibitors of zVAD-triggered necroptosis, primary screen, L929 cells (AID 1377);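 note: 0% = zVAD with DMSO and 100% = DMSO alone without zVAD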
Conditions: ATP luminescence, 24 h, at 10 µM, with zVAD 60 µM, hits give high values

| SMILES | viability rescue |
| --- | --- |
| CN1CCN(/N=C/c2c[nH]c3ccccc23)CC1 | -0.46% |
| COC(=O)N1C(c2ccccc2)C1c1ccccc1 (stereo not given) | 83.8% (active) |
| COC(=O)C(c1ccccc1)N1CCCCCC1 (stereo not given) | 0.41% |
| CCCC[N+]1(C)C2CC(OC(=O)C(CO)c3ccccc3)CC1C1OC12 (stereo not given) | -0.33% |
| CC1C2Cn3c(nc4ccccc43)C1N(C)O2 (stereo not given) | 0.4% |
